# Results reported in ChEMBL document CHEMBL4513216, “Probing the Open Global Health Chemical Diversity Library for Multistage-Active Starting Points for Next-Generation Antimalarials” (ACS Infect Dis, 2020).
# About 8,600 (12%) of roughly 69,000 compounds showed an effect of 50% or more. The list comes from a sample in which strong results are over-represented; it also holds similar structures and randomly drawn compounds.
# System: Plasmodium berghei
# Assay: Screen against P. berghei liver stage (PbLuc), transformed with Luciferase, at 10uM
# Assay type: functional, HepG2
# Settings: tested at 10 uM
row,Compound,INHIBITION [%]
1,CNC(=O)CCN(C)c1nc(-c2ccncc2)nc2c1CCNC2,35.8
2,O=C(c1cccs1)N1CCc2ncc(Cn3cncn3)n2CC1,22.9
3,CCc1[nH]c2c(CNc3cncc(C(=O)N(C)C)n3)cc(F)cc2c1C,47.2
4,CC(O)CNc1nc(-c2cccnc2)nc2c1CCC2 (stereo not given),-43
5,COc1cc(CN(C)[C@@H]2COC[C@H]2c2ccc(F)cc2)cc(OC)c1,10.635
6,FC(F)CN1CCC(NCCc2ccc(-n3cccn3)cc2)CC1,6.83
7,O=C(NCC1(Sc2ccccc2)CC1)c1cc[nH]n1,5.15
8,COCc1nc2cc(NCc3ccc(CO)o3)ccc2o1,90.2
9,CN(C)C(=O)N1CCC2(CC1)CCN(Cc1ccccn1)C2=O,20.5
10,Cc1nc(C#N)c(N2CCC(c3nc(-c4ccc(F)cc4)no3)CC2)o1,34
11,O=C1NCC2(CCCN(C(=O)CCn3cnc4ccccc43)CC2)O1 (stereo not given),35.8
12,Cc1cnn(CCNCc2cc(C)no2)c1,38.8
13,O=C(O)C1(Cc2cccc(-c3cccs3)c2)CCCNC1 (stereo not given),29.05
14,O=C(C[C@@H]1COC[C@H]2CN(Cc3ccc(F)cc3)C[C@@H]12)N1CCCC1,-21.1
15,Cc1ccc2nc(CNc3ccccc3C(=O)NC3CC3)cn2c1,7.38
16,Cc1cccc(-c2nccn2-c2cccc(CC(=O)O)c2)n1,11.9
17,Cn1cc2ncn(CCCOc3cccnc3)c(=O)c2n1,14.3
18,CCN1CCC(CC(=O)NCCc2nc(N)cc(O)n2)CC1,0.348
19,Cc1cc(NC(=O)N2CCCC2C(=O)NC2CC2)c2ncccc2c1 (stereo not given),22.6
20,O=c1cc(CN2CCCC2)nc2n1CCCN(Cc1ccoc1)C2,-19.5
21,Fc1cccc2ncnc(NCC3(N4CCOCC4)CCSC3)c12 (stereo not given),91.1
22,CC(C)c1cc(CN(C)C(=O)CN2CCCCC2=O)no1,15.4
23,O=C1CCC(C(=O)NCc2nn(-c3ccccc3)c3c2CCC3)CN1 (stereo not given),41.9
24,O[C@@H]1CC(CNCc2cccc(Cl)c2)(COc2cccnc2)C[C@@H]1O (stereo not given in full),37.4
25,Cn1cc(-c2ncnc3c2CCN(C(=O)c2cscn2)CC3)cn1,14.6
26,COC[C@]1(O)CCN(C(=O)c2ccc(CN(C)C)o2)CC1(C)C,76.5
27,COCc1ncn2c1CN(C(=O)c1cnc3ccccc3c1)CC2,33.2

row,Compound,INHIBITION [%]
1,CCc1ncc(CN2CCC(Oc3ccccc3OC)CC2)cn1,-40
2,CCC(c1nc(C(C)C)nn1-c1ccncc1C)n1cccn1 (stereo not given),57.2
3,CC(C)N1CCC(c2cc(C(F)(F)F)n3ccnc3n2)CC1,15.9
4,CCNc1cc2c(nn1)CCN(C(=O)c1cccnc1N(C)C)C2,17.05
5,Cc1ccnn1CCC(=O)N1CCN(C2CCc3ccccc3C2)CC1 (stereo not given),-5.08
6,Cc1ccc(C(=O)N2Cc3c(CN(C)C)nn(C)c3C2)cc1C,14.6
7,Cc1nc(CN2CCCC(CCc3cccc(C(F)(F)F)c3)C2)co1 (stereo not given),62.4
8,O=C(O)c1ccc2c(CN3CCOCC3)c[nH]c2c1,56.5
9,O=C(O)c1cc(S(=O)(=O)Nc2cc(F)cc(F)c2)cc2c1OCCO2,40
10,CC(=O)NC[C@H]1COCc2nc3c(C)cccc3n21,46.4
11,Cc1ccc(-n2cccn2)cc1S(=O)(=O)N1C[C@H](C2CC2)[C@@H](N)C1,59.5
12,CCC(CC)C(=O)NS(=O)(=O)c1ccc(C#N)cc1C(F)(F)F,11.9
13,CCCOc1cccc(CNC(=O)CN2CCN(C)CC2C)c1 (stereo not given),36.9
14,CCc1nc(C)c(CNC(=O)CCCN2CCCCC2)s1,9.87
15,CC(=O)NCCNc1nccc(CCC(F)(F)F)n1,-41.8
16,CN1C(=O)CC(c2cnn(C)c2)C12CCN(C(=O)c1ccno1)CC2 (stereo not given),14.8
17,CCn1cc(CNC(=O)c2nn(CC)cc2Br)cn1,76
18,COc1ccc(C2CCCN2C(=O)NCCNc2ccccn2)cc1 (stereo not given),-21.2
19,CC(c1ccc(F)cc1)N1CCN(Cc2nccn2C)CC1 (stereo not given),11.9
20,O=C(NCCC(=O)N1CCCCCC1)c1c(O)cc(F)cc1F,29.5
21,O=C(C1CC1)N1C[C@H]2CCCN(S(=O)(=O)c3ccc4c(c3)CCC4)[C@H]2C1,58.8
22,OC1CCN(Cc2ccnc(-c3cccnc3)n2)CC1,42.4
23,Cc1cc(C(=O)N2CCCC(C(=O)c3nccn3C)C2)c(=O)[nH]c1C (stereo not given),25.9
24,Cc1nn(C)c(C)c1C1CCCN1C(=O)c1cnccn1 (stereo not given),2.97
25,CNc1nc(C)c(C(=O)N2C[C@@H](C(=O)O)[C@H](C3CC3)C2)s1,83.8
26,Cc1cc(C)n(C2CN(CCC(=O)NC3CCCCC3)C2)n1,25.6
27,O=C(c1ccco1)N1CCO[C@@H]2CNC[C@@H]21,22.2

row,Compound,INHIBITION [%]
1,CC(O)CN1CCC(CNCc2cccc(OC(F)(F)F)c2)CC1 (stereo not given),35.4
2,COc1ccc2c(c1)OC1(CCN(Cc3ccc(F)cc3)CC1)CC2=O,51.6
3,CC(C)CN1CC2(CCN(C(=O)C(O)c3ccccc3Cl)CC2)CC1=O (stereo not given),6.88
4,Cc1cc(C(=O)N2CCC3(CCC(=O)N(CC(N)=O)C3)CC2)ccc1O,-64.3
5,CCCS(=O)(=O)N1C[C@@H](Oc2ccccn2)[C@H]2OCCC[C@H]21,-21.1
6,Cc1nc(COC[C@H]2CC[C@H]3[C@H](CCN3c3ncccn3)O2)cs1,42.7
7,O=C(c1cocn1)N1C[C@@H]2CN(Cc3ccco3)CCO[C@@H]2C1,63
8,CNC(=O)[C@@H]1C[C@H]2CN(Cc3ccc(C)s3)C[C@H]2N1C(C)=O,34.6
9,COc1cc(CCC(=O)N2CCC(c3cncc(C)n3)CC2)on1,14.85
10,CCOCCn1nc(C)cc1C(=O)N1CC[C@@](O)(COC)C(C)(C)C1,16.2
11,O=S(=O)(CCOc1ccc(F)cc1)Nc1cnn(CC(F)F)c1,-6.85
12,CCc1cc(C(F)(F)F)n2nc(C3CCCN3C3CCSCC3)cc2n1 (stereo not given),18.95
13,Cc1ccc(C2(CN3CCN(Cc4cncn4C)CC3)CC2)cc1,-32.7
14,CCC[C@H]1CN(CCS(C)(=O)=O)C[C@@H]1NC(=O)c1cc(CC)on1,50.1
15,Cc1ccccc1N1CCN(c2ccncn2)C(C)C1 (stereo not given),63.2
16,COc1cnc(C2(O)CCN(C(=O)c3ccccn3)CC2)c(OC)n1,57.5
17,CCn1c(C2CCCN2Cc2noc(C(C)(C)C)n2)nc2ccccc21 (stereo not given),-12.1
18,Cn1cc(-c2ncc(C(=O)NCCCn3ccccc3=O)s2)cn1,44.9
19,CC(C)(C)c1ncc(C(=O)NCCNc2ncccn2)s1,-39.3
20,O=C(CCNc1ncccn1)Nc1cc(C(F)(F)F)c[nH]c1=O,-1.7
21,CCSc1cc(C(=O)NCc2ccc(C(=O)NC)cc2)ccn1,76.5
22,Cc1ccccc1OCC(O)CN1CCC(Cn2cccn2)CC1 (stereo not given),17.5
23,CN(CCN1CCN(c2ccccc2)CC1)C(=O)Nc1ccccn1,45.4
24,CC(C)CCN(C)C(=O)c1nc(S(C)(=O)=O)n2ccccc12,46.5
25,CCN1CCN(c2nc3cn(-c4cnn(CC)c4)c(=O)c-3c[nH]2)CC1,36.6
26,O=C(c1ccnn1COc1ccc(Cl)cc1)N1CCOCC1,50.8
27,CCc1nc(C)ncc1C(=O)N1CCOC(c2nc(C)n[nH]2)C1 (stereo not given),23.5

row,Compound,INHIBITION [%]
1,CC(=O)N1CCCC(C(=O)NCCOc2cc(C)cc(C)c2)C1 (stereo not given),-33.7
2,CN1CCN(C)C(CNC(=O)N(C)Cc2ccccc2Cl)C1 (stereo not given),17.1
3,COc1c(C2CC(=O)Nc3[nH]ncc32)cc2c(c1OC)OCO2 (stereo not given),7.38
4,Cc1cc(C(=O)N2CCCC(C)C2)ccc1NCc1nc(C(C)C)no1 (stereo not given),18.2
5,Cc1oncc1C(=O)N1CC[C@H]2[C@H]1CCN2S(C)(=O)=O,62.9
6,O=C(NCc1cccnc1)N1CCc2ncnc(C3CC3)c2CC1,-14.3
7,O=C(COCC(F)(F)C(F)F)N1CCC2(CCCN(CCO)C2=O)C1 (stereo not given),-8.97
8,NS(=O)(=O)CCNC(=O)c1cc2ccccc2nc1N1CCCC1,2.91
9,NC(=O)c1cncc(N2CCN(Cc3cccc4nsnc34)CC2)n1,-47.8
10,CC(=O)N1CCN(C(=O)c2cnc(OC(C)C)c(Cl)c2)CC1,-2.32
11,CN1CCN(c2ccc(NCc3ccc(OC(F)(F)F)cc3)cn2)CC1,83.2
12,CCOC(=O)N1CCN(c2nc(N3CCCC3)c3ccccc3n2)CC1,3.68
13,CC(C)(N)C(=O)N1CCCC1c1cncc(Oc2ccc(F)cc2)n1 (stereo not given),31.1
14,COCCc1noc(CN2CCCCC2Cn2nc(C)cc2C)n1 (stereo not given),18.4
15,CN(c1ncccc1CNC(=O)c1cscn1)C1CCCCC1,26
16,Cc1cc(NCCn2cccn2)n2ncnc2n1,-38.8
17,Cc1n[nH]c(C)c1CC(=O)NCc1ccccc1Cl,64.8
18,Cc1ccc(C(=O)N2CCN(Cc3ccccc3)CC2)n1C,27.6
19,COc1cccc2c(=O)n(Cc3nc(C)cc(O)n3)cnc12,1.56
20,Cc1nc(NC2(CN3CCCCC3)CCCCC2)c2cnn(C)c2n1,40.5
21,COCC(=O)N1CCc2nc(C(=O)Nc3cccnc3)sc2CC1,-52.3
22,Cc1ncc(CNCCO)c2cc(C(=O)c3ccc(Br)cc3)oc12,59.2
23,CCn1ncc(S(=O)(=O)N[C@@H]2CC[C@@H](n3ccnc3)[C@@H]2O)c1C,4.65
24,COCCN1C(=O)[C@@H]2CC[C@H]1CN(C(=O)Cc1ccc(O)c(Cl)c1)C2,-82.7
